High-throughput results from PubChem BioAssay.
USP1-UAF1 inh: inhibitors of human USP1/UAF1 deubiquitinase | O94782 | recombinant USP1/UAF1, Ub-Rhodamine cleavage fluorescence | Potency, µM (series often up to 57.1 µM), hits mostly inhibitors | 390,000 compounds, 0.23% hits | AID 743255; further: nearly all actives have a fitted effect of over 60% in size
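In this screen, compounds sit with the deubiquitinase complex (1nM) for 15 min at room temperature before Ub-Rho is added at 150nM final. Fluorescence rise is then followed for 6 reads every 60 seconds.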
Coupling enz: coupling enzyme interference in Giardia aldolase counter-screen; coupling enzyme system counterscreen, AmpLite Red fluorescence; activity change, negative = inhibition, % at 58.2 µM, hits read low; 290,000 compounds, 0.67% hits; in the data active means activity change below about -30%
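Final compound at 57.5 uM, incubated 10 min at RT with coupling enzyme reagent (glyceraldehyde-3-phosphate), then 20 min with substrate and AmpLite Red detection. Fluorescence read at 525/598 nm; tests interference with the coupling assay, not aldolase inhibition.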
Tau fibril FP: inhibitors of human tau fibril formation; P10636; K18 P301L tau heparin fibrillization, Alexa594 FP, 6 h; AID 1468; 280,000 compounds, 0.39% hits; Potency, µM (series often up to 57.7 µM), usual class: inhibitors; further: nearly all actives have a fitted effect of over 55% in size
Target sequence (P10636 561-689 P618L limits assumed): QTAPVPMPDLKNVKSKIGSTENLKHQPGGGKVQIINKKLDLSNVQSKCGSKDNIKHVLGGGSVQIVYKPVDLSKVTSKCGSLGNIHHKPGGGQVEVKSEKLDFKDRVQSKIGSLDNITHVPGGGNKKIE
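Human tau K18 […] P301L fragment, 15 uM unlabeled plus 0.24 uM Alexa 594-labeled tau (final), with compound and 20 uM heparin in 100 mM sodium acetate pH 7; 6 hr at 37 C, then Alexa 594 FP read.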
Tau fibril ThT: tau fibrillization inhibition (ThT binding) | P10636 | recombinant tau K18 P301L, heparin-induced fibrillization, ThT fluorescence | Potency, µM (doses to about 57.4 µM), usual class: inhibitors | 270,000 compounds, 2.1% hits | AID 1460; further: nearly all actives have a fitted effect of over 55% in size
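Recombinant human tau K18 fragment […] carrying P301L, 15 uM unlabeled plus 0.24 uM Alexa 594-labeled, was fibrillized with 20 uM heparin in 100 mM sodium acetate pH 7 for 6 hr at 37 C; 30 uM ThT fluorescence read after 1 hr.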
Tau fluor cs: counter-screen for tau fibril formation inhibitors. tau K18 P301L Alexa594 fluorescence, heparin fibrillization. Potency, µM (titrated, usually from 57.7 µM). 280,000 compounds, 0.93% hits. AID 1463; further: nearly all actives have a fitted effect of over 55% in size
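Human tau K18 P301L (15 uM unlabeled, 0.24 uM Alexa 594-labeled) in 100 mM sodium acetate pH 7 with 20 uM heparin, 6 hr at 37 C. ThT 30 uM added, 1 hr ambient; Alexa 594 FP and total fluorescence read at 555/632 nm.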
Of the large screens only hits and unclear results are named; the others gave an inactive call; ! = a repeat was not active; [ ] = dose if it differs, or a comment. The list is not random: actives were taken first. Their share in the collection is about 2.3%. Unless noted, the call rests on the fitted dose curve; in most records, active means well fitted curve in the direction sought with a large enough effect; inconclusive means small, poorly fitted or top-dose-only effect, or another doubt; inactive means no such curve, though single readings can be large; an effect the other way counts as inactive or inconclusive.

CCOc1ccc(NC(=S)Nc2ccc(F)cc2)cc1	none (no result: Tau fibril FP, Tau fibril ThT, Tau fluor cs)
CCOc1cc(N2CCOCC2)c(OCC)cc1NC(=O)Cc1cccc(OC)c1	none
CN1CCc2c(sc3c2C(=O)NC(c2ccccn2)N3)C1 (configuration not stated)	USP1-UAF1 inh 31.6µM, Coupling enz -61.5, Tau fibril FP inconclusive
Cc1ccccc1NC(=O)c1sc2nc3c(cc2c1N)CCCC3	USP1-UAF1 inh inconclusive, Tau fibril ThT inconclusive (no result: Coupling enz)
CCOc1cc(N2CCOCC2)c(OCC)cc1NC1=NCCCCC1	Coupling enz -32
COc1ccccc1NC(=O)c1ccc(N)cc1	none
CSc1nc2sc3c(c2c(=O)n1Cc1ccccc1)CCC(C(C)(C)C)C3 (configuration not stated)	none (no result: Coupling enz)
COc1cccc(-c2nn(-c3ccccc3)cc2C(=O)n2nnc3ccccc32)c1	none
CCOc1ccc2nc(-c3ccccc3)[nH]c2c1	Tau fibril ThT inconclusive
Nc1c(C(=O)c2ccc(Br)s2)oc2ccccc12	Tau fibril ThT 10µM, Tau fluor cs inconclusive
CCOC(=O)C1=C(Cc2ccc(C)cc2)C(=O)c2ccccc2C1=O	Coupling enz -47, Tau fibril FP 35µM, Tau fibril ThT 16µM, Tau fluor cs inconclusive (no result: USP1-UAF1 inh)
CC1CCC(NC(=O)CCS(=O)(=O)c2ccc3c(c2)oc(=O)n3C)CC1 (configuration not stated)	none (no result: Coupling enz, Tau fibril FP, Tau fibril ThT, Tau fluor cs)
CC(=O)Nc1c(I)c(C(=O)N[C@H]2[C@@H](O)[C@H](O)[C@H](CO)O[C@@H]2O)c(I)c(N(C)C(C)=O)c1I	none (no result: USP1-UAF1 inh, Tau fibril FP, Tau fibril ThT, Tau fluor cs)
CN(C)c1ccc(C(=O)/C=C/c2ccc(Br)cc2)cc1	Tau fibril ThT inconclusive
O=C1c2ccccc2CCC1CNCCc1ccc(O)cc1 (configuration not stated)	none (no result: USP1-UAF1 inh, Coupling enz)
CCOc1ccc(NC(=S)Nc2ccc(C)c([N+](=O)[O-])c2)cc1	Tau fibril ThT inconclusive, Tau fluor cs 32µM[quencher]
CCOC(=O)Cc1csc(NC(=O)c2sc3nc4ccc(CC)cc4cc3c2N)n1	Tau fibril ThT 8.9µM
Cc1cc(C)cc(NC(=O)C2CCCN2S(=O)(=O)c2ccc3nc(-c4ccccc4)[nH]c3c2)c1 (configuration not stated)	Tau fibril FP inconclusive, Tau fluor cs 14.1µM[quencher] (no result: Coupling enz)
N[C@@H](Cn1c2c(c(=O)[nH]c1=O)CCC2)C(=O)O	Tau fibril FP inconclusive (no result: USP1-UAF1 inh)
CC(C)CCNC(=O)NC(=O)COc1c(F)c(F)cc(F)c1F	none
CC(N)=Nc1ccc([N+](=O)[O-])cc1	none
Cc1cccc2cc3c(N)c(C(=O)N4CCc5ccccc54)sc3nc12	Tau fibril FP inconclusive, Tau fibril ThT 4.5µM, Tau fluor cs inconclusive
COc1ccc(NC(=O)CS(=O)c2ccc(Cl)c(Cl)c2)cc1 (configuration not stated)	none (no result: Tau fibril FP, Tau fibril ThT, Tau fluor cs)
CC1CCCN(C2=C(NS(=O)(=O)c3ccc(Cl)cc3)C(=O)c3ccccc3C2=O)C1 (configuration not stated)	USP1-UAF1 inh inconclusive, Coupling enz -40.0, Tau fibril ThT inconclusive
CCOc1c(Nc2ccccc2O)c(=O)c1=O	none
CNC(=O)C12N=CNN=C1N(C)C(=O)N2C (configuration not stated)	none
Cc1ccc(C2C(C#N)=C(N)SC(N)=C2C#N)c(C)c1	Coupling enz -41.1
O=C(COc1ccccc1F)Nc1nnc(S(=O)(=O)N2CCCCCC2)s1	Tau fibril ThT 14.1µM (no result: Coupling enz)
O=C1C(Cl)=C(NC2CCc3ccccc32)C(=O)c2ncccc21 (configuration not stated)	Tau fibril FP inconclusive, Tau fibril ThT 13µM, Tau fluor cs inconclusive (no result: USP1-UAF1 inh)
CC(=O)c1c(C)oc2c1C(=O)c1ccccc1C2=O	Coupling enz -41.3, Tau fibril ThT inconclusive
Cc1cc(C)c(O)c(N)c1	Tau fibril ThT 22.4µM (no result: USP1-UAF1 inh)
COc1ccc(-c2[nH]c(-c3ccc(O)cc3)nc2-c2ccccc2)cc1	Tau fibril ThT inconclusive, Tau fluor cs 22µM[quencher] (no result: Coupling enz)
CC/C=C\C/C=C\C/C=C\CCCCCCCC(=O)O	Tau fibril FP inconclusive, Tau fibril ThT 28µM!
CCOC(=O)C1=C(Cc2ccc(OC)cc2)C(=O)c2ccccc2C1=O	USP1-UAF1 inh inconclusive, Coupling enz -56, Tau fibril FP 13µM, Tau fibril ThT 8.9µM, Tau fluor cs inconclusive
Cc1cc(C)c(NC(=O)Cn2c(=O)n(Cc3ccco3)c(=O)c3ccc(C(=O)NC4CCCC4)cc32)c(C)c1	none (no result: Coupling enz)
